tim23-1 inh = tim23-1 yeast growth inhibition; 1.3% of 330,000 active; S. cerevisiae tim23-1 growth, BacTiter-Glo luminescence, 24 h; inhibition, % at 20 µM;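 active means growth inhibition of the mutant yeast at or above 50%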;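 further: temperature-sensitive mutant grown at 25 °C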
TIM10 inh = growth inhibitors of TIM10 yeast strain | inhibition, % at 10 µM | 1.4% of 330,000 active | S. cerevisiae TIM10 strain growth, BacTiter-Glo luminescence, 24 h;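 active means inhibition of 40% or more at the single tested concentration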;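 further: wild-type TIM10 isogenic control strain grown at permissive 25 °C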
NALP3 yeast inh = inhibitors of NALP3 inflammasome in yeast; Yeast reconstituted NLRP3/ASC/caspase-1, beta-gal luminescence, 24 h; AID 2825; inhibition, % at 10 µM; 0.39% of 330,000 active;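 active means inhibition of 50% or more; inactive means inhibition below 50%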
PfHsp90 set2 = inhibits growth of yeast expressing Plasmodium falciparum Hsp90. S. cerevisiae expressing PfHsp90, BacTiter-Glo ATP, 48 h; yeast lacking PDR1 and PDR3 efflux regulators. inhibition, % at 9.4 µM. AID 504621. 0.32% of 310,000 active;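 active means every replicate shows inhibition above about 80%, whatever the replicate mean, limit read from the data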
tim10-1 inh = tim10-1 yeast growth inhibition | S. cerevisiae tim10-1 ts strain growth, BacTiter-Glo, 24 h | inhibition, % at 20 µM | 2.2% of 330,000 active | AID 463190;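 active means inhibition of at least 40%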;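 further: mutant grown at 25 °C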
SKKanGAS inh = blocks kanamycin growth of S. pyogenes SKKanGAS strain. BacTiter-Glo, 6 h. inhibition, % at 7.5 µM. 1.3% of 300,000 active. AID 1662;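 active means mean replicate score, as percent of positive control median, at least 50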;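 further: strain carries kanamycin resistance gene driven by streptokinase promoter and grows in 40 µg/ml kanamycin; loss of luminescence reflects streptokinase promoter inhibition or plain growth inhibition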
tim23-1 confirm = tim23-1 yeast growth inhibition, confirmed. shares compounds with tim23-1 inh. S. cerevisiae tim23-1 growth, BacTiter-Glo luminescence, 24 h. inhibition, % at 20 µM. 83% of 4,400 active;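 active means inhibition above about 39% in either of two replicate wells at 20 µM, limit read from the data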;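 further: temperature-sensitive tim23-1 mutant grown at 25 °C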
A number is an active result; . = inactive; / = no result given. Sampled rows, rich in hits. Any-hit rate of the full collection: about 4.6%.

SMILES	tim23-1 inh	TIM10 inh	NALP3 yeast inh	PfHsp90 set2	tim10-1 inh	SKKanGAS inh	tim23-1 confirm
CCCCNC(=O)C(C1CCCCC1)N(CCN(C)C)C(=O)CCCN1C(=O)NC(c2ccc(-c3ccccc3)cc2)C(C(=O)OCc2ccccc2)=C1C (stereo unspecified)	51	.	/	/	.	/	.
CN(C)CCN1C(=O)C2C(C(=O)Nc3cc(Cl)cc(Cl)c3)C3C=CC2(O3)C1C(=O)NC1CCCCC1 (stereo unspecified)	.	.	.	.	.	.	/
O=C(CCNS(=O)(=O)c1ccccc1F)NC1CCCCCC1	.	.	.	/	.	/	/
Cn1c2ccccc2c(=O)c2c(=O)n(C3CCCCC3)c(-c3ccco3)nc21	50.8	.	.	.	.	.	49.2
COc1ccc(-c2ccccc2[C@H]2[C@@H]3C=CC[C@@H](C)[C@@H]3C(=O)N2Cc2ccccc2)cc1	.	.	/	.	.	/	/
Cc1c(NC(=S)NC(=O)c2cccc(Cl)c2)c(=O)n(-c2ccccc2)n1C	.	.	.	.	.	.	/
CCC1CCCCN1CCCNC(=O)CSc1nc2nc(C)c(Cc3ccc(C)cc3)c(C)n2n1 (stereo unspecified)	.	.	.	.	.	.	/
CC1CN(S(=O)(=O)c2cccc(C(=O)OC/C(O)=C(\C#N)c3nc4ccccc4[nH]3)c2)CC(C)O1 (stereo unspecified)	.	.	.	.	.	.	/
Cc1ccc(NC(=O)CCC(=O)NNC(=O)NC2CCCCC2)c(C)c1	.	.	.	.	.	.	/
O=C(Nc1oc2ccc(Cl)cc2c(=O)c1-c1ccc(F)cc1)c1ccco1	52.7	.	.	.	.	.	45.5
CCC1CCc2sc(C(=O)NCC3CCCO3)cc2C1 (stereo unspecified)	51.4	.	.	.	.	/	.
CCCCCCCSc1nnc(N)s1	.	.	.	.	.	.	/
Cc1ccc(C(=O)Nc2nc(COc3ccccc3)cs2)s1	52	.	.	.	.	.	.
CCc1c(C)sc2nc(C(C)C)nc(SCC(=O)N3CCc4ccccc4C3)c12	50.6	.	.	/	.	62.5	41.0
CCC[C@@H](CN[C@@H](CNC)C(C)C)NCCCCc1ccccc1	.	.	.	.	.	.	/
CCOc1ccc(/C=C/C(=O)c2c(O)c3ccccc3oc2=O)cc1	76.0	.	.	.	.	.	.
COc1ccc(NC(=O)c2ccc3c(c2)N(C)CCS3)cc1	.	.	.	.	.	.	/
Cc1nc2ccccc2c(=O)n1/N=C/c1cc(Br)ccc1O	69.2	.	.	.	.	.	75.7
Cc1cccc(-n2c(C)cc(/C=N\NC(=O)c3ccco3)c2C)c1	.	.	.	.	.	.	/
CCN(CC)CC(O)CNc1ccnc2c(Cl)ccc(Cl)c12 (stereo unspecified)	/	/	/	.	/	/	/
O=C(Nc1ccncc1)Nc1cccc(Cl)c1Cl	.	.	.	.	.	.	/
Cc1cccc(-n2ncc3c2CCCC3NC(=O)Cc2c(C)noc2C)c1C (stereo unspecified)	.	.	.	.	.	.	/
Cc1cccn2c(=O)c(/C=C(\C#N)C(=O)NCc3ccco3)c(N3CCCCCC3)nc12	53	.	.	/	.	.	48
O=C(Nc1cccc2ccccc12)N1CCN(c2ccccc2)CC1	.	.	.	.	.	/	/
C=CCn1c(CNC(=O)c2cccs2)nnc1SCC(=O)Nc1ccc(C(=O)O)cc1	.	.	.	.	.	.	/
SMILES	tim23-1 inh	TIM10 inh	NALP3 yeast inh	PfHsp90 set2	tim10-1 inh	SKKanGAS inh	tim23-1 confirm
Cc1ccc(S(=O)(=O)N2CCCN(S(=O)(=O)c3ccccc3Br)CC2)cc1	52.2	.	/	.	.	/	.
O=C(NCCc1ccccc1)c1cccc2c1C(=O)N(C1CCCCC1)C2	51	.	.	.	.	.	.
COc1ccc(CCNC(=O)c2ccc(-c3ccc([N+](=O)[O-])cc3)o2)cc1OC	/	/	/	.	/	.	/
Cc1cccc(NS(=O)(=O)c2ccc3c(c2)oc(=O)n3C)c1C	95	.	.	.	.	.	.
CCN(CC)c1ccc2c(C)c(-c3ccc(N)cc3)c(=O)oc2c1	55.5	.	.	.	.	.	66.8
COc1cc(/C=N/NC(=O)c2ccc(N)cc2)ccc1OC(=O)c1cccc(C)c1	65	.	.	.	.	.	73
Cc1cc2c(c(CO)c1CCO)C(=O)[C@@H](C)[C@@H]2O	.	.	.	.	.	/	/
Cc1nc2scc(C)n2c(=O)c1S(=O)(=O)Nc1ccc(OC(F)(F)F)cc1	60.0	.	.	.	.	.	64.5
C/C(=N/NS(=O)(=O)c1ccc(Cl)cc1)c1ccncc1	.	.	.	.	.	.	/
